From article PMC4336329 (PLoS ONE, 2015)
Among all 310,000 compounds or so, about 14,000 (4.5%) showed an effect of 50% or more. The effect is printed as a negative number. What follows is part of a selection rich in strong results, with near analogues and random picks from the rest.

target: human ether-à-go-go-related gene (hERG) potassium channel (human, UniProt Q12809); assay: primary screen, population patch clamp on CHO cells stably expressing hERG; higher = less effect of the substance
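Also: peak tail current of the secondary pulse compared with the same well before compound.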

Sequence of human ether-à-go-go-related gene (hERG) potassium channel (Q12809 whole entry, looked up): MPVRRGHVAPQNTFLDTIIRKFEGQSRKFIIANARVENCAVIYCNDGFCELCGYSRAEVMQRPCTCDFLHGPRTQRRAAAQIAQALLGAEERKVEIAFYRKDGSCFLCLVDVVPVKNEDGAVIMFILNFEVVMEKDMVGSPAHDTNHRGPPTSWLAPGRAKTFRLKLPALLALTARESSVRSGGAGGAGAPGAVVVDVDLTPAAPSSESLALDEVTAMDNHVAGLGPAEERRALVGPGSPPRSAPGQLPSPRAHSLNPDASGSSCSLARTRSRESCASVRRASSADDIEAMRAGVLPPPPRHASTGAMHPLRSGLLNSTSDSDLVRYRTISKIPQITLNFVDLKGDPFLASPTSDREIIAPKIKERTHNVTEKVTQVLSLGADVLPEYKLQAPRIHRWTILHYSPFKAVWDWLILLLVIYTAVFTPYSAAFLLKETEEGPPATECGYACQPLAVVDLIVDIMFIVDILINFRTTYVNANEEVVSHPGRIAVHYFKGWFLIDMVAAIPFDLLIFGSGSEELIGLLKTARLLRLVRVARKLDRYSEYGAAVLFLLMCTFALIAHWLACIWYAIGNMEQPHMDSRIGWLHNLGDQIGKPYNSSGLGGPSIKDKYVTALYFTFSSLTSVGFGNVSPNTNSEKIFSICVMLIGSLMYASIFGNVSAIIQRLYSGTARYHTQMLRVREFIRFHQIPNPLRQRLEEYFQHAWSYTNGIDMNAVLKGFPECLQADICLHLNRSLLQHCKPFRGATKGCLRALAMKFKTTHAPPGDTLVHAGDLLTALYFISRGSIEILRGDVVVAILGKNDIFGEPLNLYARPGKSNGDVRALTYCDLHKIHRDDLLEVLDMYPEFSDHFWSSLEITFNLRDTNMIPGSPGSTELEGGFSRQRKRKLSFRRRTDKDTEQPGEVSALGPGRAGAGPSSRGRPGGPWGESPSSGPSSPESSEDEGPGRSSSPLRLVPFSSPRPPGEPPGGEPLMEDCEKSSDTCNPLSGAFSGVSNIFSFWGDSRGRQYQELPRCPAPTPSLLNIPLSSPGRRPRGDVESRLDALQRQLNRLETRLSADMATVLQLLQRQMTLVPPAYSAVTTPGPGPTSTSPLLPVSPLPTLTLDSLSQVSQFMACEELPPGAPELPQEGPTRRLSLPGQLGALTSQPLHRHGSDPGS

SMILES	hERG current change (%, negative = inhibition) at 10uM [%]
CCOC(=O)Cn1c(=O)oc2cc(S(=O)(=O)N3CCc4ccccc43)ccc21	-2.03
CCCNC(=O)C(Cc1ccc(OC)cc1)NC(=O)c1ccc(C#N)cc1 (stereo not shown)	-50.7
COc1ccc(OC)c(NC(=O)C2CCN(C(=O)c3cccs3)CC2)c1	15.7
O=S(=O)(NC1CCN(Cc2ccccc2)CC1)c1ccc(Cl)cc1	-41.3
CCOc1ccc2[nH]c3c(NCCN(CC)CC)ncnc3c2c1	-71.6
O=C(Nc1cccc([N+](=O)[O-])c1)C1CCN(C(=O)Cc2ccccc2)CC1	-43.3
CCn1cc(C(=O)N[C@@H](CCSC)C(=O)NCCO)c(=O)c2cc3c(cc21)OCO3	20.6
Cc1ccccc1CN(c1ccc(C(=O)Nc2cccnc2)cc1)S(C)(=O)=O	-9.59
CCn1c(=O)cc(OCC(=O)Nc2ccccc2C#N)c2ccccc21	6.06
Cc1ccc(C(=O)N2CCC(C)CC2)cc1S(=O)(=O)N1CCCCC1	-10.2
CCOC(=O)C1CCN(C(=O)C(C)c2ccc([N+](=O)[O-])cc2)CC1 (stereo not shown)	-21.4
Cc1ccc(-c2nnc(N3CCN(C(=O)COc4cccc(C)c4)CC3)c3ccccc23)cc1	-54.6
O=C(Nc1nc(-c2ccco2)c(-c2ccco2)s1)c1cnccn1	3.8
O=C(COc1ccccc1)Nc1cc(S(=O)(=O)N2CCOCC2)ccc1N1CCCC1	-8.47
O=C(COc1ccc(Br)cc1)N(Cc1cccs1)C1CCS(=O)(=O)C1 (stereo not shown)	-51.7
CN1CCc2c(sc(NC(=O)CS(=O)(=O)c3ccc(F)cc3)c2C(N)=O)C1.Cl	-58.8
CN(C)S(=O)(=O)c1ccc(NC(=O)CN2CCOCC2)cc1	9.72
CC(Oc1cccc(Cl)c1)C(=O)Nc1cc(S(=O)(=O)N2CCOCC2)ccc1N1CCCCC1 (stereo not shown)	8.44
Cc1ccc(NC(=O)NC(=O)CN2CCC(C(N)=O)CC2)c(C)c1	12
Cc1cc(C)cc(NC(=O)CSc2nnc(-c3cc(C)[nH]n3)n2N)c1	12.5
Cc1cnc(C(=O)OCC(=O)NCCc2ccccc2)cn1	-3.4
CCN1Cc2c(/C=C/c3ccccc3)nc3ccc(OC)cc3c2N(c2cccc(Cl)c2)C1	-12.5
NC(=O)C1(NC(=O)[C@@H]2CC3(CC(c4cccc(NC(=O)[C@@H]5CCC(=O)N5)c4)=NO3)CN2C(=O)c2ccccc2)CC1 (stereo partly shown)	1.96

SMILES	hERG current change (%, negative = inhibition) at 10uM [%]
O=C(CCn1ccc2cc(S(=O)(=O)N3CCCC3)ccc21)NCCc1ccccc1	-16.9
O=C(/C=C/c1ccccc1Cl)NCc1ccccc1	10.2
CCc1ccc2nc(N(CCN(C)C)C(=O)c3ccc4ccccc4c3)sc2c1.Cl	0.369
COC(=O)c1cc(Cl)c(NC(=O)/C=C/c2ccc(Cl)cc2Cl)cc1OC	-10.9
O=C(NCc1ccco1)c1noc2c1CCCC2	-3.59
COc1cccc(NC(=O)CN(C)C(=O)c2cc(C)oc2C)c1	6.56
CC(=O)Nc1cc(-c2nn(CC(=O)N3CCCCC3)c(=O)c3ccccc23)ccc1N1CCOCC1	2.8
O=C(/C=C/c1ccccc1[N+](=O)[O-])NCCCn1ccnc1	2.43
OCC1(Cc2ccc(Cl)cc2)CCN(CC2CC=CCC2)CC1 (stereo not shown)	-76.7
CCOC(=O)c1c(NC(=O)C(NCCN(C)C)c2ccccc2)sc2c1CCCC2 (stereo not shown)	-73.2
O=[N+]([O-])c1ccc(Cc2nnc(-c3ccccc3Cl)o2)cc1	-15.5
COC(C(=O)Nc1ccnn1C1CCN(Cc2ccc(Cl)s2)CC1)c1ccccc1 (stereo not shown)	-5.29
CCOc1cccc(=O)c2c(C)n(CC(=O)c3ccccc3)c(C)c12	-6.91
CCc1ccc(NC(=O)NCCN2CCc3ccccc3C2)cc1	-54.7
N#Cc1nc(-c2ccco2)oc1N1CCN(c2cccc(Cl)c2)CC1	-16.1
CCOC(=O)n1n[n+]([O-])c2ccccc21	35.5
CCc1ccc(/C=N/NC(=O)C(=O)NCCCN2CCOCC2)cc1	-23.6
Fc1ccc(NC(=S)N/N=C/c2ccc(F)c(F)c2)c(F)c1	13
CC(C)N(Cc1nccn1C)C(=O)c1cc(COc2ccc(-n3cncn3)cc2)on1	-51.5
COc1ccc(CCNC2CCc3ccccc3C2)cc1 (stereo not shown)	-56
Cn1c(NCc2cccs2)nc2ccccc21	-11.1
Br.CCCCCCCCCn1c2c(c(=N)c3c1CCC3)CCC2	-74.1
O=C(C[n+]1ccc(-c2nnc3n2CCC3)cc1)c1ccc(Cl)c(Cl)c1.[Br-]	-14

SMILES	hERG current change (%, negative = inhibition) at 10uM [%]
COc1ccc2nc(NC(=O)C34CC5CC(CC(NC(C)=O)(C5)C3)C4)sc2c1	-11.1
O=C(O)CCCCCCCCc1cn(Cc2ccc(C(=O)c3ccccc3)cc2)nn1	19.5
CC1(C)CC(=O)C2=C(C1)OC(N)=C(C#N)C21CCN(C(=O)OCc2ccccc2)CC1	-2.49
COc1ccc(NCc2ccc(OC)c(OC)c2)cc1	2.67
Cc1cccc(-n2ccnc2SCC(=O)Nc2ccc3c(c2)OCCO3)c1	-14
CCOc1ccccc1CNC(=O)c1nn(CC)cc1[N+](=O)[O-]	9.07
COc1ccc(F)c(CN2CCC(n3nccc3NC(=O)CCCc3ccccc3)CC2)c1	-86.7
Cc1ccnc(NC2CCCCC2)c1	20.4
CN(C)S(=O)(=O)Oc1ccc(Cl)cc1C(=O)Nc1ccc(F)cc1F	-3.01
COc1ccc2c(c1)OC(O)(C(F)(F)F)CC2=O (stereo not shown)	-5.68
O=C(c1cc(-c2ccc(Cl)cc2)n(-c2ccc(Cl)cc2Cl)n1)N1CCOCC1	-79.6
CCCCN(C)C(=O)c1cc2c(s1)-c1ccccc1S(=O)(=O)C2	-56.5
O=C(NCCC1CCCCN1S(=O)(=O)c1ccc(F)cc1)C(=O)NCc1ccccn1 (stereo not shown)	-11.9
COc1ccccc1CCNCc1ccc(OC)c(OCc2ccccc2)c1	-71.9
CCCC(=O)n1nc(-c2ccco2)nc1SCc1ccccc1	0.232
O=C(COc1ccc(F)cc1)N(Cc1cccs1)C1CCS(=O)(=O)C1 (stereo not shown)	-33.4
O=C(NCCc1ccccc1)C(=O)NCC1CCCN1S(=O)(=O)c1cccs1 (stereo not shown)	-22.7
Cc1ccc(OCC(=O)NNC(=O)C2CCN(c3ncnc4sc(C)c(C)c34)CC2)cc1	-50.7
CCC1(c2ccccc2)NC(=O)N(CC(=O)Nc2cc(S(=O)(=O)N3CCCCC3)ccc2OC(C)C)C1=O (stereo not shown)	-5.02
Cc1ccc(C)c(N2CCN(C(=O)C3CCN(S(=O)(=O)c4cccc5nsnc45)CC3)CC2)c1	-8.49
COc1ccc(NC(=O)C2CCCN(c3c4c(nc5ncnn35)CCC4)C2)cc1OC (stereo not shown)	-11.7
COc1ccc(N2CCN(C(=O)c3ccc(Br)cc3)CC2)c([N+](=O)[O-])c1	-72.3
COCCOC(=O)c1c(NC(=O)COC(=O)c2ccc(C)o2)sc(C(N)=O)c1C	-10.9

SMILES	hERG current change (%, negative = inhibition) at 10uM [%]
Cc1cccc(N2C(=O)CC(NNc3nc4ccccc4s3)C2=O)c1 (stereo not shown)	10.6
Cc1ccnc(N2CCC(C(=O)NCc3ccc(F)cc3)CC2)n1	-12
CC(C)(C)NC(=O)Cn1c(SCC(=O)NCc2cccs2)nc2ccccc21	6.18
O=C(Nc1ccc(Oc2ccc(NC(=O)c3ccco3)c(NC(=O)c3ccco3)c2)cc1)c1ccco1	-13.5
CCOC(=O)c1cc(-c2ccccc2C)n(CC2CC(c3cccc([N+](=O)[O-])c3)=NO2)n1 (stereo not shown)	0.113
Cc1cc(=O)n2c3ccccc3n(CC(O)CN3CCCC3)c2c1C#N (stereo not shown)	-44.8
O=C(CNC(=O)c1ccc2c(c1)OCCO2)N/N=C/c1ccc(Cl)cc1	14.1
C=CCn1c(SCC(=O)Nc2cccc(C)c2)nnc1-c1cnccn1	-71.9
O=C(c1ccc2c(c1)OCO2)C1CCCN(CC2CCCCC2)C1 (stereo not shown)	-71.8
CCN(Cc1ccccc1)C(=O)c1oc2ccc(S(=O)(=O)N3CCOCC3)cc2c1C	-6.06
O=C(O)CSc1cc(C(F)(F)F)nc(-c2ccccn2)n1	5.55
OC(COc1ccc2ccccc2c1)CN1CCCC1 (stereo not shown)	-19.1
COc1ccccc1Nc1nnc(SCC(=O)N2CCCC2=O)s1	-11.4
CCN(CC)S(=O)(=O)c1cccc(-c2nnc(SC(C)C#N)n2Cc2ccccc2)c1 (stereo not shown)	-7.34
O=C(c1cc(-c2ccc(Cl)cc2)on1)N1CCOCC1	-0.136
CCOc1ccc(Nc2ccc3nonc3c2[N+](=O)[O-])cc1	10.6
CCOC(=O)c1c(CSc2ccsc2)n(C)c2cc(Br)c(O)c(CN(C)C)c12.Cl	-84.2
CCOc1cc(C)c(S(=O)(=O)Nc2ccc3cn[nH]c3c2)cc1C	25.2
Cc1ccc(NC(=O)CCl)c(C)c1	21.6
COC(=O)/C(=N\OCc1ccc(C#N)cc1)c1c(C)nn(C)c1C	-29.3
CCN(CC)C(=S)Nc1ccc(OC(F)F)cc1	-28.6
COC(=O)C1=C(c2ccc(C(C)=O)cc2)C[C@@H]2CC[C@H]1N2C(=O)N1CCCC1	0.9
